Tests used:
[1] = test system: HCC1937; experiment: relative cell viability, compound + erastin, vs DMSO (fraction of DMSO control); higher = less growth inhibition; conditions: 72 h
[2] = test system: MDA-MB-231; experiment: as above; conditions: 72 h
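Note: viability read by CCK-8 kit in 96-well plates, part of a combination screen pairing lipid-metabolism-targeting compounds with erastin.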

Row | SMILES | relative cell viability [1] | relative cell viability [2]
1 | C[C@]12C=CC(=O)N[C@@H]1CC[C@@H]1[C@@H]2CC[C@]2(C)[C@@H](C(=O)Nc3cc(C(F)(F)F)ccc3C(F)(F)F)CC[C@@H]12 [Dutasteride] + CCOc1ccccc1-n1c(C(C)N2CCN(C(=O)COc3ccc(Cl)cc3)CC2)nc2ccccc2c1=O [erastin] | 0.573 | 0.596
2 | O=C(O)c1cccc(N=Nc2c(O)[nH]c3ccc(S(=O)(=O)NCc4ccc(F)cc4)cc23)c1 + CCOc1ccccc1-n1c(C(C)N2CCN(C(=O)COc3ccc(Cl)cc3)CC2)nc2ccccc2c1=O [erastin] | 0.544 | 0.636
3 | CC(O)(CC(=O)O)CC(=O)O [Meglutol] + CCOc1ccccc1-n1c(C(C)N2CCN(C(=O)COc3ccc(Cl)cc3)CC2)nc2ccccc2c1=O [erastin] | 0.708 | 0.67
4 | OC[C@H]1O[C@@H](Oc2cc(O)cc(/C=C/c3ccc(O)cc3)c2)[C@H](O)[C@@H](O)[C@@H]1O [Polydatin] + CCOc1ccccc1-n1c(C(C)N2CCN(C(=O)COc3ccc(Cl)cc3)CC2)nc2ccccc2c1=O [erastin] | 0.78 | 0.601
5 | CC(C)[C@H](N=C(NS(=O)(=O)c1ccc(Cl)cc1)N1C[C@H](c2ccccc2)C(c2ccc(Cl)cc2)=N1)C(N)=O + CCOc1ccccc1-n1c(C(C)N2CCN(C(=O)COc3ccc(Cl)cc3)CC2)nc2ccccc2c1=O [erastin] | 0.483 | 0.429
6 | CC[C@H](C)C(=O)O[C@H]1CCC=C2C=C[C@H](C)[C@H](CC[C@@H]3C[C@@H](O)CC(=O)O3)[C@H]21 [Mevastatin] + CCOc1ccccc1-n1c(C(C)N2CCN(C(=O)COc3ccc(Cl)cc3)CC2)nc2ccccc2c1=O [erastin] | 0.6 | 0.434

— the supplement of paper PMC9492666
